Rows were chosen to be rich in hits. Some 1.6% of all compounds tested hit in one or more screens of this group.
KCNQ2 enhance – potentiators of rat KCNQ2 potassium channel | Potassium voltage-gated channel subfamily KQT member 2 (Rattus norvegicus), O88943 | CHO-K1 KCNQ2, FluxOR thallium flux fluorescence; stronger effect = higher value | B-score at 10 µM | 310,000 tested, 0.54% active | AID 2239, 2010;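 active means fluorescence ratio B-score at least 3 SD of library B-scores, with initial fluorescence B-score within 3 of them, cut at about 5.3 in these data; same plate scores as AID 2156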;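 further: B-score of peak minus minimum over baseline fluorescence ratio after K+ and Tl+ stimulus; positive B-score means potentiation of KCNQ2 with more thallium influx and brighter signal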
KCNQ2 inh – rat KCNQ2 potassium channel inhibitors, primary screen, cell-based, CHO-K1, FluxOR thallium flux, B-score. Potassium voltage-gated channel subfamily KQT member 2 (Rattus norvegicus), O88943. 20 min; stronger effect = lower value. B-score at 10 µM. 310,000 tested, 1.1% active. AID 2156, 2009;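 active means fluorescence ratio B-score at most minus 3 library SDs, with starting brightness B-score within 2 library SDs, cut at about -5.5 in these data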
Kir21 confirm – mouse Kir2.1 channel blockers, retest, confirmation, cell-based, FluxOR thallium flux, duplicate | shares compounds with KCNQ2 enhance | Kir2.1-expressing cells, FluxOR thallium flux fluorescence; stronger effect = lower value | Tl flux remaining, % of negative control (stronger effect = lower value), % at 10 µM | 2,300 tested, 41% active | AID 2032, 2009;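 active means Primary-screen hit whose thallium flux fell at least 3 control SD below untreated wells in both duplicates, with normal baseline fluorescence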;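 further: 0% = blank wells without stimulus and 100% = stimulated no-compound controls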
HEK293 ctr – alters thallium flux in parental HEK293 cells, Kir2.1 counter-screen. shares compounds with KCNQ2 enhance. FluxOR thallium flux fluorescence; 0% = unstimulated blank wells. FluxOR signal as % of negative control (100 = no effect), % at 10 µM. 2,300 tested, 19% active. AID 2105;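 active means dye signal at least 3 control SD above or below untreated wells in both duplicates, raw fluorescence within 3, either direction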;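 further: percent is based on the flux ratio of peak minus minimum fluorescence over baseline F0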
CHO-K1 Tl ctr – nonspecific thallium flux increase in parental CHO-K1, confirmation, counter-screen for KCNQ2 potentiator project, cell-based, FluxOR thallium flux, duplicate | AID 2282, 2010 | activity increase over 3SD of controls, % at 10 µM | 1,200 tested, 43% active | shares compounds with KCNQ2 enhance | parental CHO-K1 cells, FluxOR thallium flux fluorescence; zero = vehicle mean+3SD, 100% = vehicle-minus-blank window;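 active means signal rise of at least 3 SD above the untreated control mean, in both duplicate wells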;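 further: counter screen of KCNQ2 potentiator hits so any rise reflects channel-independent effects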
KCNQ1 pot spec – human KCNQ1 channel potentiation off-target, confirmation, selectivity assay for KCNQ2 potentiator project, cell-based, CHO, FluxOR thallium flux; shares compounds with KCNQ2 enhance; CHO KCNQ1 stable, FluxOR thallium flux fluorescence; beyond 3SD, as % of vehicle-control signal; activation over 3SD threshold, % at 10 µM; 1,200 tested, 28% active;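 active means fluorescence ratio rise of at least 3 SD of vehicle wells above their mean, in both replicate wells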;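 further: 0% = vehicle mean plus 3 SD and 100% = vehicle minus unstimulated blank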
Target sequence (P51787 whole entry, looked up): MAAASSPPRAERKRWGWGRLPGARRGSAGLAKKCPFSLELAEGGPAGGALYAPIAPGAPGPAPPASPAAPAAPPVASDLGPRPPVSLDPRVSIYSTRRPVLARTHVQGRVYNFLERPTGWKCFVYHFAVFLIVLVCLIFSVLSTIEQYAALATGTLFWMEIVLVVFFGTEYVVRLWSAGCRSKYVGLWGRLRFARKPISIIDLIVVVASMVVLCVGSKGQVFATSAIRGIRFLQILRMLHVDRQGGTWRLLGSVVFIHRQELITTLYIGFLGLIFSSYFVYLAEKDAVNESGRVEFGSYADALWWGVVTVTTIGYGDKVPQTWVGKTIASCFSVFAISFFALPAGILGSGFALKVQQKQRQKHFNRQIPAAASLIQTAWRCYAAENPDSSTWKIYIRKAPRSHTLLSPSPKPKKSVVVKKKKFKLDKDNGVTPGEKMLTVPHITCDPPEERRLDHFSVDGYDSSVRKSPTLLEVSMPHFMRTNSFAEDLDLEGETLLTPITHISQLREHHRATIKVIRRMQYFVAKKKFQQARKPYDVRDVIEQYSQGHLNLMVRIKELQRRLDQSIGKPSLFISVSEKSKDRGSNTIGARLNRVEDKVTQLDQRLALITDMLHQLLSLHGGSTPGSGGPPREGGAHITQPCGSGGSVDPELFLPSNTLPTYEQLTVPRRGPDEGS
KCNQ2 pot conf – rat KCNQ2 channel potentiators, confirmation, cell-based, CHO, FluxOR thallium flux, duplicate. CHO-KCNQ2 cells, FluxOR thallium flux fluorescence. AID 2287, 2010. shares compounds with KCNQ2 enhance. potentiation, less the hit threshold, % at 10 µM. 1,200 tested, 68% active;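 active means fluorescence ratio rising 3 SD or more over the vehicle control mean in both replicates, plus primary screen hit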;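 further: peak minus minimum thallium fluorescence divided by baseline after K/Tl stimulus; 0% = vehicle mean plus 3 SD and 100% = vehicle minus unstimulated blank difference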
Kir21 spec – mouse Kir2.1 channel activation off-target, confirmation, selectivity assay for KCNQ2 potentiator project, cell-based, HEK293, FluxOR thallium flux; 1,200 tested, 2% active; AID 2345, 2010; HEK293 Kir2.1, FluxOR thallium flux fluorescence; activity over 3SD threshold, % at 10 µM; shares compounds with KCNQ2 enhance;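 active means fluorescence ratio rise of at least 3 SD above the vehicle-control mean, seen in both replicates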;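 further: 0% = vehicle mean plus 3 SD and 100% = vehicle minus no-stimulus blank window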
KCNQ2 W236L pot – potentiators of retigabine-insensitive KCNQ2 W236L, mechanism study for KCNQ2 potentiator project, cell-based, rat KCNQ2 W236L, CHO, automated patch clamp; shares compounds with KCNQ2 enhance; current increase over 3SD of negative controls (%), stronger effect = higher value, % at 25 µM; 940 tested, 10% active; automated patch clamp current;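 active means current increase at least 3 SD of the untreated controls above them in both duplicate recordings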
Numbers without * were called inactive; i = inactive; x = no result shown.

SMILES | KCNQ2 enhance | KCNQ2 inh | Kir21 confirm | HEK293 ctr | others
O=C(Nc1ccccn1)c1cc2ccccc2cc1O | x | i | x | x
CCOC(=O)N1CCN(C(=O)COc2ccc3ccccc3c2Br)CC1 | 8.7* | i | i | i | CHO-K1 Tl ctr=13*;KCNQ1 pot spec=18*;KCNQ2 pot conf=11*;Kir21 spec=-30;KCNQ2 W236L pot=i
O=C(Cc1ccccc1)NCCc1cccc(Cl)c1 | 11* | i | i | i | CHO-K1 Tl ctr=-12;KCNQ1 pot spec=-13;KCNQ2 pot conf=23*;Kir21 spec=-38;KCNQ2 W236L pot=i
Cc1ccc(-c2cc(C(=O)N3CCOCC3)c3ccccc3n2)cc1 | x | i | x | x
CCc1ccc(NS(=O)(=O)c2c(C(=O)N3CCCCCC3)c(C)n(C)c2C)cc1 | x | i | x | x
O=C(O)c1ccccc1NCc1cccs1 | x | i | x | x
N#CC1=C(SCC(=O)NCc2ccccc2)NC(=O)CC1c1ccco1 (centres undefined) | 0.02 | i | x | x
O=C(CSC(=S)N1CCCC1)Nc1ncc(Cl)cc1Cl | 0.64 | i | x | x
Cc1ccc(S(=O)(=O)N2CCN=C2SCc2ccc(Cl)c(Cl)c2)cc1 | x | i | x | x
CCOC(=O)c1cc2c(=O)n3ccccc3nc2n(Cc2ccco2)c1=NC(=O)c1ccccc1OCC | x | i | x | x
c1cnn(-c2cncc(-n3cccn3)n2)c1 | 0.03 | i | x | x
CC1Oc2cc3oc4c(O)c5c(cc4c(=O)c3c(O)c2C1(C)C)C=CC(C)(C)O5 (centres undefined) | x | i | x | x
O=c1c2c(-c3cccs3)csc2ncn1-c1ccc(Br)cc1 | x | i | x | x
Cc1ccccc1C(=O)Nc1ccc(N(C)C)c2ccccc12 | 0.32 | i | x | x
Cc1ccc(SCCNC(=S)Nc2ccc(C)c(C)c2)cc1 | 10* | i | i | 72%* | CHO-K1 Tl ctr=1.9*;KCNQ1 pot spec=16*;KCNQ2 pot conf=-2;Kir21 spec=-32;KCNQ2 W236L pot=i
CCCCCCCCC/C(=N\O)c1ccccn1 | 24* | i | i | 66%* | CHO-K1 Tl ctr=-25;KCNQ1 pot spec=-4;KCNQ2 pot conf=20*;Kir21 spec=-42;KCNQ2 W236L pot=i
CCC(C(=O)OCC(=O)NC(=O)c1ccccc1)c1ccccc1 (centres undefined) | x | i | x | x
COc1cccc(CCNC(=O)C2CCC(=O)N(C3CC3)C2)c1OC (centres undefined) | x | i | x | x
COc1ccc(-c2cc(C(=O)N3CCCCCC3)c3ccccc3n2)c(OC)c1 | x | i | x | x
Cc1nc(C(=O)Nc2cccc(Cl)c2)nn1-c1cc(OC(C)C)c(Cl)cc1Cl | x | i | x | x
CCCc1cc(=O)[nH]c(SCC(=O)c2cc(C)n(CC(F)(F)F)c2C)n1 | 6.4* | i | i | i | CHO-K1 Tl ctr=-13;KCNQ1 pot spec=74*;KCNQ2 pot conf=-16;Kir21 spec=-48
O=C(Cn1ncc2c3ccccc3n(Cc3cccc(Cl)c3)c2c1=O)NCC1CCCO1 (centres undefined) | 8.2* | i | i | i | CHO-K1 Tl ctr=69*;KCNQ1 pot spec=-27;KCNQ2 pot conf=2.4*;Kir21 spec=-16;KCNQ2 W236L pot=i
O=C(NCc1ccc(Cl)cc1)c1ccccc1Oc1ccccc1 | 8.8* | i | i | i | CHO-K1 Tl ctr=110*;KCNQ1 pot spec=-12;KCNQ2 pot conf=12*;Kir21 spec=-49;KCNQ2 W236L pot=i
O=C(CCC1CCCCC1)Nc1c2c(nn1-c1ccc(F)cc1)CS(=O)C2 (centres undefined) | 10* | i | i | i | CHO-K1 Tl ctr=-31;KCNQ1 pot spec=19*;KCNQ2 pot conf=47*;Kir21 spec=-31;KCNQ2 W236L pot=i
C/C(N)=C(/C#N)C(=O)CSc1nc2scc(-c3ccccc3)c2c(=O)n1C | 0.17 | i | x | x

From PubChem
